Reference: PubChem BioAssay AID588342 (National Center for Advancing Translational Sciences (NCATS), 2011)
Hit rate of the full screen: of about 360,000 compounds, about 25,000 (6.9%) were called active. Not shown: some 9% with an inconclusive outcome. The full list was thinned out, with actives kept by preference. Unmarked numbers belong to inactive results. Calls follow the shape of the dose curve; as a rule, active = well fitted inhibition curve with a large enough effect; inconclusive = small, poorly fitted or top-dose-only effect; inactive = flat fitted curve, though single readings scatter.

Target: Luciferin 4-monooxygenase (Photinus pyralis) (UniProt P08659)
Sequence (P08659 whole entry, looked up): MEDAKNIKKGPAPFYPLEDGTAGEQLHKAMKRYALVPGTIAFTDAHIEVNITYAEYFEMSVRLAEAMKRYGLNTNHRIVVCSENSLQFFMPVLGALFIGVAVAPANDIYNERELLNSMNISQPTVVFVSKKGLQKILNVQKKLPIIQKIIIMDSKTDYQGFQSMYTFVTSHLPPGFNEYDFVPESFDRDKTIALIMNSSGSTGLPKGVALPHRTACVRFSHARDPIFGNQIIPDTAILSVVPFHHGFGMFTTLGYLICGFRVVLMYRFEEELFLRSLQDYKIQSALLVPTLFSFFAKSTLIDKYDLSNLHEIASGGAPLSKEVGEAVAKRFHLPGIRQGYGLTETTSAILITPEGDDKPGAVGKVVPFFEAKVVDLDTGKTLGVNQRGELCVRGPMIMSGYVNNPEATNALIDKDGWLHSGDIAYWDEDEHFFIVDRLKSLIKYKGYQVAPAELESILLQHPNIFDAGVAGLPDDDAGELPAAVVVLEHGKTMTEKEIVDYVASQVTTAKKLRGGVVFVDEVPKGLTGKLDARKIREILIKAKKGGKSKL
Assay: qHTS profiling assay for firefly luciferase inhibitor/activator using purifed enzyme and Km concentrations of substrates (counterscreen for miR-21 project); also: nearly all actives have a fitted effect of over 55% in size;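 as to activity change, negative = inhibition: plate controls were vehicle for no effect and reference inhibitor for full effect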
Details: purified FLuc, luminescence inhibition; series mostly up to 57.5 µM; activity change, negative = inhibition: at the top concentration
Procedure, shortened: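 Biochemical qHTS of compounds, final roughly 60 µM downward over six points, against 10 nM purified firefly luciferase using Km concentrations of substrates (10 uM D-luciferin, 10 uM ATP) in Tris acetate pH 7.5 buffer; luminescence output.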
Potency is read from the fitted curve at half-maximal effect.

Row | SMILES | activity change, negative = inhibition | Potency
1 | CCOc1ccc(NC(=O)C(=O)NCCc2csc3nc(-c4ccccc4F)nn23)cc1 | 3.81% | 
2 | Cc1ccc(OCCCCc2c(C)n[nH]c2C)cc1 | -4.93% | 
3 | CCOc1ccc(N(CC)C(=O)c2noc3c2COc2ccc(C)cc2-3)cc1 | -2.9% | 
4 | COc1ccc(C(=O)Nc2ccccc2C(=O)N/N=C/c2ccccc2OC)cc1 |  | 0.0757 µM (active)
5 | O=C1OC(C(=O)Nc2cccc(Br)c2)Cc2ccccc21 (centres undefined) | -0.169% | 
6 | Cn1c(SCC(=O)N2CCCC2)nnc1-c1cccs1 | 0.337% | 
7 | Cc1ccc(N/C=C/C(=O)c2ccccc2)cc1C |  | 0.151 µM (active)
8 | COc1ccc(-c2cn3nc(N4CCC(C(=O)Nc5cccc(C)c5C)CC4)sc3n2)cc1 | -1.45% | 
9 | CCNC(=O)c1cccc(NC(=O)C2CC(=O)N(CCc3ccccc3)C2)c1 (centres undefined) | -1.73% | 
10 | Cc1ccc(C)c(NC(=O)NNC(=O)c2ccc3ccccc3c2O)c1 | -22.4% | 
11 | COCCNc1ncnc2c1c(-c1ccccc1)cn2-c1ccc(C)c(Cl)c1 | -12.8% | 
12 | CC(=O)NC(c1cccs1)c1cc(Br)c2cccnc2c1O (centres undefined) | -0.554% | 
13 | CC(C)CNC(=S)Nc1ccc(F)cc1 | 4.61% | 
14 | COc1ccccc1Nc1ncnc2c1oc1ccccc12 |  | 13.5 µM (active)
15 | CCOc1cc(/C=C(/C#N)c2ccc(Cl)cc2)cc(Cl)c1OCC(=O)O |  | 3.79 µM (active)
16 | Cc1ccc(C(=O)Cn2cc([N+](=O)[O-])nc2C)cc1 | 1.35% | 
17 | COc1cc(OC)c(NC(=O)Cc2ccc(-n3c(C)nc4cccnc43)cc2)cc1Cl | -14.7% | 
18 | COc1ccc(S(=O)(=O)N2CCOC23CCN(S(=O)(=O)c2ccc([N+](=O)[O-])cc2)CC3)cc1 | 6.4% | 
19 | Cc1nc2c(-c3ccccc3)c(C)nn2c(C)c1CCC(=O)NCCc1ccccc1 | -13.9% | 
20 | O=C(O)CCCCCNc1ncnc2ccc(Br)cc12 | 0.793% | 
21 | CC(C)c1ccc(/C=C/C(=O)NCCCN2CCOCC2)cc1 |  | 21.3 µM (active)
22 | Cc1ccc(Nc2nc(Cl)c(C=O)s2)cc1 |  | 12 µM (active)

Row | SMILES | activity change, negative = inhibition | Potency
23 | CCOc1cc(C(=S)N2CCOCC2)ccc1O | -19.3% | 
24 | O=C(c1ccc2c(c1)N(Cc1ccc(Cl)cc1)C(=O)c1ccccc1S2(=O)=O)N1CCCCC1 | 7.03% | 
25 | Cc1ccc(SCC(=O)Nc2ccc3c(c2)OCCO3)cc1 |  | 6.75 µM (active)
26 | Cc1cc(C)n2nc(C(=O)Nc3cccc(S(=O)(=O)N4CCOCC4)c3)nc2n1 | 3.28% | 
27 | CCN(CCCNC(=O)CSc1cc(=O)n(C)c2cc(Cl)ccc12)c1cccc(C)c1 | -14.8% | 
28 | CSc1nc(-c2ccc(F)cc2)nc2c1Cc1c(CO)cnc(C)c1O2 | -7.58% | 
29 | Cc1cc2c(cc1S(=O)(=O)CCC(=O)Nc1ccc(OC(F)(F)F)cc1)OCC(=O)N2 | -15.7% | 
30 | Cc1nn(-c2ccccc2)c(-n2cccc2)c1C(=O)O | -0.636% | 
31 | O=S(=O)(NCCc1nnc2ccc(SCc3ccc(Cl)cc3Cl)nn12)c1ccccc1 | -3.8% | 
32 | CCCN(C(=O)c1nc2nccc(C)n2n1)c1c(N)n(Cc2ccccc2)c(=O)[nH]c1=O | -2.05% | 
33 | COc1ccc(C2CC(c3cccs3)=NN2c2ccc(F)cc2)cc1OC (centres undefined) | -19.9% | 
34 | CC(C#N)(NC(=O)CN1CCN(S(=O)(=O)c2cc(C(F)(F)F)ccc2Cl)CC1)C1CC1 (centres undefined) | 0.354% | 
35 | CC(=O)Nc1cccc(NC(=O)CSc2cn(CC(=O)N3CCCC3)c3ccccc23)c1 | -1.16% | 
36 | COc1ccc(S(=O)(=O)N2CCN(CC(=O)NCC3(N4CCOCC4)CCCCC3)CC2)cc1 | 7.45% | 
37 | COc1cc(CN(CC2CCCO2)C(=O)c2ccccc2F)cc(OC)c1OC (centres undefined) | -0.254% | 
38 | COc1ccc(S(=O)(=O)NC(C)c2ccccc2)cc1C(=O)N1CCCCC1 (centres undefined) |  | 1.69 µM (active)
39 | COC(=O)C1CCN(C(=O)c2cc(=O)[nH]c3ccccc23)CC1 | -3.07% | 
40 | Cc1ccccc1CSc1nc2c([nH]c3ccccc32)c(=O)n1C | -1.85% | 
41 | COc1ccc(/C=C(\NC(=O)c2ccc(OC)c(OC)c2)C(=O)NCCc2c[nH]c3ccccc23)cc1 | 2.65% | 
42 | CCCC12CN3CC(CCC)(CN(C1)C3c1c[nH]c3ccc(OC)cc13)C2=O (centres undefined) | -1.95% | 
43 | NC(=O)CSc1nnc(NC(=O)c2ccc3ccccc3c2)s1 |  | 2.39 µM (active)
44 | Cc1ccc(NC(=O)Cn2nnc3sc4c(c3c2=O)CCC(C)C4)cc1 (centres undefined) | -7.12% | 

Row | SMILES | activity change, negative = inhibition | Potency
45 | CN1CCN(S(=O)(=O)c2cccc(C(=O)O)c2)CC1 | -0.781% | 
46 | Cn1c(=O)sc2cc(NS(=O)(=O)c3ccc(C(C)(C)C)cc3)ccc21 | -2.52% | 
47 | COc1ccc(-c2nnc(SCC(=O)Nc3ccccc3C)o2)cc1OC | 6.06% | 
48 | Cc1cc2nc(-c3ccc(NC(=O)c4cccnc4)cc3)oc2cc1C |  | 6.75 µM (active)
49 | CCc1cc2c(cc3c(=O)n(CC(=O)N4CCN(c5cc(Cl)ccc5C)CC4)nc(CC)n32)s1 | -10.4% | 
50 | CCn1c(SCC(=O)Nc2nccs2)nnc1-c1ccco1 | -1.53% | 
51 | CCOc1ncccc1C(=O)OCC(=O)N1c2ccccc2CC1C (centres undefined) | 4.23% | 
52 | COC(=O)c1ccccc1NS(=O)(=O)c1ccc2c(c1)CCCN2C(C)=O | -13.4% | 
53 | CCN(C(=O)CSc1nc(N)cc(=O)[nH]1)C1CCS(=O)(=O)C1 (centres undefined) | -2.15% | 
54 | O=C(Cn1c(=O)n(-c2ccc(F)cc2)c(=O)c2sccc21)Nc1cccc(C(F)(F)F)c1 | -6.93% | 
55 | CCCCc1ccc(NS(=O)(=O)c2cccc(C(=O)N3CCCN(C)CC3)c2)cc1 | -0.803% | 
56 | CC(C)N(Cc1nnc(-c2ccc(Cl)cc2)o1)C(=O)C1=COCCO1 | -2.55% | 
57 | CCN(CC)S(=O)(=O)c1ccc2c(c1)N(CC(=O)NCc1ccccc1)C(=O)CS2 |  | inactive
58 | COc1ccc(C(=O)NCc2cn3ccccc3n2)cc1 | 6.17% | 
59 | CCOCCCNC(=O)C(NC(=O)c1ccccc1O)c1ccccc1 (centres undefined) | -1.29% | 
60 | CCOC(=O)c1ccc(NC(=O)CCn2cnnn2)cc1 | 2.52% | 
61 | COc1ccccc1C(=O)NC(CCSC)C(=O)N1CCN(C/C=C/c2ccccc2)CC1 (centres undefined) | 11.5% | 
62 | O=C(CNc1ccccc1N1CCCC1=O)Nc1cc(Cl)ccc1-n1cncn1 | 4.94% | 
63 | C/C(N)=C(/C#N)C(=O)COC(=O)C1CCN(C(=O)c2ccc(Cl)cc2)CC1 | -1.2% | 
64 | COc1ccccc1NC(=O)c1ccc(C)s1 |  | 13.5 µM (active)
